# In PubChem BioAssay (NCATS):
# Records with an inconclusive call do not appear. A call without a number means that no potency is given here. Active and inactive are the calls of the source. Calls follow the shape of the dose curve; as a rule, active = well fitted curve in the direction sought with a large enough effect; inconclusive = small, poorly fitted or top-dose-only effect, or another doubt; inactive = no such curve, though single readings can be large; an effect the other way counts as inactive or inconclusive.
# Legend:
# [1] = target: Aldehyde dehydrogenase, mitochondrial (Homo sapiens) (UniProt P05091); assay: qHTS for Inhibitors of the Aldehyde Dehydrogenase Family (ALDH2) Primary screen (AID 2061308); also: nearly all actives have a fitted effect of over 55% in size
# [2] = target: Retinaldehyde dehydrogenase 3 (Homo sapiens) (UniProt P47895); assay: qHTS for Inhibitors of the Aldehyde Dehydrogenase Family (ALDH1A3) Validation screen (AID 2061312); also: nearly all actives have a fitted effect of over 45% in size
# [3] = target: Retinaldehyde dehydrogenase 3 (Homo sapiens) (UniProt P47895); assay: qHTS for Inhibitors of the Aldehyde Dehydrogenase Family (ALDH1A3) Primary screen (AID 2061315)
# [4] = BET inhibitor-based combinations targeting novel dependencies in MECOM-rearranged (r) AML: SET-2 cell line (AID 2202231); conditions: SET-2 AML cells viability, CellTiter-Glo luminescence, 48 h; viability: active compounds read low, concentration not given here; also: potency is read from the fitted curve at half-maximal effect; nearly all actives have a fitted effect of over 35% in size
# Method in brief: (§1)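 500 cells/well; 11-pt dose curve; 48 h, standard incubator; CellTiter-Glo luminescence after 15 min RT; DMSO/empty-well normalization; AUC plus Z-AUC (mean-centered within each line).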
# [5] = BET inhibitor-based combinations targeting novel dependencies in MECOM-rearranged (r) AML: MV-4-11 cell line (AID 2202233); also: potency is read from the fitted curve at half-maximal effect; nearly all actives have a fitted effect of over 45% in size
# Method in brief: (§2)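 Cells were plated at 500 per well and exposed to each drug across an 11-point dose range for 48 hr at standard incubator conditions. Viability was read by CellTiter-Glo luminescence, and activity was expressed as AUC and per-cell-line Z-transformed AUC.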
# [6] = BET inhibitor-based combinations targeting novel dependencies in MECOM-rearranged (r) AML: HNT-34 cell line (AID 2202234); also: potency is read from the fitted curve at half-maximal effect; nearly all actives have a fitted effect of over 35% in size
# Method in brief: as §2
# [7] = BET inhibitor-based combinations targeting novel dependencies in MECOM-rearranged (r) AML: UCSD-AML1 cell line (AID 2202235); also: potency is read from the fitted curve at half-maximal effect; nearly all actives have a fitted effect of over 40% in size
# Method in brief: as §2
# [8] = BET inhibitor-based combinations targeting novel dependencies in MECOM-rearranged (r) AML: AML-191 cell line (AID 2202236; also: potency is read from the fitted curve at half-maximal effect; nearly all actives have a fitted effect of over 35% in size)
# Method in brief: as §1
smiles,measurement,setting,value
C/C(=C\c1csc(C)n1)[C@@H]1C[C@@H]2O[C@@H]2CCC[C@H](C)[C@H](O)[C@@H](C)C(=O)C(C)(C)[C@@H](O)CC(=O)O1,Potency,[1],inactive
same,Potency,[2],inactive
same,Potency,[3],inactive
same,Potency,[4],33.2 nM (active)
same,Potency,[5],33.2 nM (active)
same,Potency,[6],23.5 nM (active)
same,Potency,[7],18.6 nM (active)
same,Potency,[8],23.5 nM (active)
COC(=O)c1nc(-c2cccc3ccccc23)oc1OC,Potency,[1],inactive
same,Potency,[3],inactive
O=C(Nc1nnc(-c2cccs2)o1)c1ccc(Cl)cc1,Potency,[1],inactive
same,Potency,[3],inactive
CC1=CC(=O)[C@@H](O)[C@]2(C)C3[C@@H](O)[C@@H]4OC(=O)[C@@H]([C@H]4C)[C@]3(C)C(=O)[C@H](O)[C@@H]12 (stereo not given in full),Potency,[1],inactive
CN(C)CCc1c[nH]c2ccc(CN3CCN(C)S3(=O)=O)cc12,Potency,[1],inactive
same,Potency,[2],inactive
same,Potency,[3],inactive
OCCCCC#Cc1cncc(OC[C@@H]2CCN2)c1,Potency,[1],inactive
CC(C)[C@H]1OC(=O)[C@H](Cc2ccccc2)N(C)C(=O)[C@@H](C(C)C)OC(=O)[C@H](Cc2ccccc2)N(C)C(=O)[C@@H](C(C)C)OC(=O)[C@H](Cc2ccccc2)N(C)C1=O,Potency,[1],inactive
same,Potency,[3],inactive
COc1cccc(NCC(F)Cn2c3ccc(Br)cc3c3cc(Br)ccc32)c1 (stereo not given),Potency,[1],inactive
same,Potency,[2],inactive
same,Potency,[3],inactive
Cc1c(Cl)c(OCC(=O)N2CCN(C)CC2)nc2sc(C(=O)NC3CC3)c(N)c12,Potency,[1],inactive
same,Potency,[2],inactive
same,Potency,[3],inactive
O=C(OC[C@H]1O[C@@H](Oc2ccc(O)cc2CO)[C@H](O)[C@@H](O)[C@@H]1O)c1ccccc1,Potency,[1],inactive
CN(Cc1cccc(-c2ccncc2)c1)C(=O)Oc1ccc(-c2ccc(C(N)=O)cc2)cc1,Potency,[1],inactive
same,Potency,[2],inactive
same,Potency,[3],inactive
O=C1CN=C(c2ccccc2Cl)c2cc(Br)ccc2N1,Potency,[1],inactive
same,Potency,[2],inactive
same,Potency,[3],inactive
COc1ccccc1CN[C@H]1C2CCN(CC2)[C@H]1C(c1ccccc1)c1ccccc1,Potency,[1],inactive
same,Potency,[2],inactive
same,Potency,[3],inactive
CO[C@@H]1C[C@H](O[C@H]2CC[C@@]3(C)C(CCC4C3CC[C@]3(C)[C@@H](C5=CC(=O)OC5)[C@@H](OC(C)=O)CC43O)C2)O[C@H](C)[C@@H]1O[C@H]1O[C@H](CO[C@@H]2O[C@H](CO)[C@@H](O)[C@H](O)[C@H]2O)[C@@H](O)[C@H](O)[C@H]1O (stereo not given in full),Potency,[1],inactive
same,Potency,[3],inactive
C[C@@H](CN1CCC2(CC1)C(=O)NCN2c1cccc(F)c1)NC(=O)c1ccc(Br)cc1,Potency,[1],inactive
same,Potency,[2],inactive
same,Potency,[3],inactive
O=C(Nc1ncc(Cc2ccc(C(F)(F)F)cc2)s1)c1cn(-c2ccccc2)cn1,Potency,[1],inactive
same,Potency,[3],inactive
COC1CC(OC2CCC3(C=O)C(CCC4C3CCC3(C)C(C5=CC(=O)OC5)CCC43O)C2)OC(C)C1O (stereo not given),Potency,[1],inactive
C=C1C(=O)O[C@@H]2[C@H]3C(=C)[C@@H](O)C[C@H]3C(=C)C[C@@H](O)[C@@H]12,Potency,[1],inactive
CC(=O)OC12C(O)C(C)C3(O)C4C=C(C)C(=O)C4CC(CO)=CC3C1C2(C)C (stereo not given),Potency,[1],inactive
COc1ccc(C(C)(C)C)cc1CN[C@H]1C2CCN(CC2)[C@H]1C(c1ccccc1)c1ccccc1,Potency,[1],inactive
same,Potency,[2],inactive
same,Potency,[3],inactive
CC1(C)C(=O)N(c2ccc(C#N)c(C(F)(F)F)c2)C(=O)N1CCCCO,Potency,[1],inactive
same,Potency,[2],inactive
same,Potency,[3],inactive
COC1(C[S@@](=O)c2ccccc2)CCN(CCc2c[nH]c3ccc(F)cc23)CC1,Potency,[1],inactive
same,Potency,[2],inactive
same,Potency,[3],inactive
Oc1ccc2c3c1O[C@H]1c4[nH]c5c(N=C=S)cccc5c4C[C@@]4(O)[C@@H](C2)N(CC2CC2)CC[C@]314,Potency,[1],inactive
same,Potency,[3],inactive
COC(=O)C12C(=O)C(C)(O)C(=O)C1(C)C(C)=CC1C34CCC(OC3=O)C(C)(C)C4CCC12C (stereo not given),Potency,[1],inactive
same,Potency,[3],inactive
COc1cccc(CNc2ccc(S(=O)(=O)Nc3cccc(-c4ccccc4)c3)cc2)c1O,Potency,[1],inactive
same,Potency,[3],inactive
